Most compounds without a hit are left out; they make up all but 4.1% or so of the library.
GDH-TPI counter: inhibits GDH-TPI coupling enzymes, artifact for Mtb FBA screen; 360,000 compounds, 1.2% hits; inhibition, % at 4.8 µM; GDH-TPI coupled enzyme counterscreen, NADH absorbance; in the data active = inhibition above about 30%;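 also: 0% = DMSO wells and 100% = wells lacking the enzyme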
FBA Mtb inh: inhibits M. tuberculosis FBA enzyme; P9WQA3; purified M. tuberculosis FBA, fluorescence read-out; inhibition, % at 1 µM; 360,000 compounds, 2.3% hits; AID 588726; in the data active = inhibition above about 27%;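 also: 0% = vehicle and 100% = reference inhibitor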
Target sequence (P9WQA3 whole entry, looked up): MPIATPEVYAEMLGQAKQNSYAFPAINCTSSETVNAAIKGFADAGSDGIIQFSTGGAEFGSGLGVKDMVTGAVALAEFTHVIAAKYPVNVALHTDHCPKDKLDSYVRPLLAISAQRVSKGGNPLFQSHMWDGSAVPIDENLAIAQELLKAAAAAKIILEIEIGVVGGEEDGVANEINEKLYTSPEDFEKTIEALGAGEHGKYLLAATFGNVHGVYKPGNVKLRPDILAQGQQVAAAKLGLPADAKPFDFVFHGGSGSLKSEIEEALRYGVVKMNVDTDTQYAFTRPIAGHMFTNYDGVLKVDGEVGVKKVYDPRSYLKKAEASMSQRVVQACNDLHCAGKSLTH
Rv3671c protease: inhibitors of M. tuberculosis serine protease Rv3671c. P9WHR9. inhibition, % at 5.96 µM. 320,000 compounds, 0.048% hits. AID 2606; in the data active = inhibition above about 38%;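 also: extracellular domain of Rv3671c used as enzyme; 0% = enzyme with DMSO and 100% = no enzyme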
BH1578 lux ind: inducers of Vibrio cholerae quorum light production without autoinducers | activation, % at 18.7 µM | V. cholerae BH1578 lux reporter, luminescence, 6 h | AID 588436 | 350,000 compounds, 0.16% hits; in the data active = activation mostly above about 9.7%, no sharp cut-off
Mtb UGM inh: inhibitors of M. tuberculosis UDP-galactopyranose mutase. P9WIQ1. purified UGM, fluorescence polarization probe displacement. inhibition, % at 10 µM. 320,000 compounds, 0.06% hits. AID 504406; in the data active = inhibition above about 10%, passing the limit was not always enough
RecA intein inh: blocks M. tuberculosis RecA intein splicing; P9WHJ3; cell-free RecA intein splicing, fluorescence; inhibition, % (no concentration beside the values); 290,000 compounds, 0.75% hits; AID 2221; in the data active = inhibition above about 30%;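 also: 0% = vehicle wells and 100% = reference inhibitor control wells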
GFP chromo cs: counter-screen GFP chromophore formation inhibition. shares compounds with RecA intein inh. cell-free GFP chromophore formation, fluorescence. EC50, µM. 2,100 compounds, 83% hits. AID 434968; call rule not given here
* = called active by the depositor; i = inactive; / = no result shown; + = active, no number.

SMILES | GDH-TPI counter | FBA Mtb inh | Rv3671c protease | BH1578 lux ind | Mtb UGM inh | RecA intein inh | GFP chromo cs
O=c1cc(CN2CCOCC2)c2cc(Cl)c(O)cc2o1 | -1 | + | -6 | 0 | 0 | -203 | /
CCOC(=O)c1nn(-c2ccccc2C)c(=O)c2c(N)scc12 | 2 | -4 | -14 | i | -1 | 48* | >38
COc1cc(/C=C2/C(=O)N(c3cccc(Br)c3)N=C2C)cc(OC)c1O | 9 | 0 | -210 | 0 | -5 | 87* | 4.3*
COc1cc(C(=O)NCCCn2ccnc2)cc(OC)c1OC | 6 | 0 | 3 | 0 | 1 | 0 | /
Cc1cc(CNC[C@H]2O[C@@H](n3ccc(N)nc3=O)[C@H](O)[C@@H]2O)no1 | -1 | -4 | / | -1 | / | / | /
C[C@H](NC(=O)c1nc[nH]c1C(=O)N(C)CCO)c1ccccc1 | / | 2 | / | / | / | / | /
CN(C)C(=O)CCc1ccc2c3c([nH]c2c1)[C@]1(CCC2CCCC2)[C@@H](C(=O)N2CCOCC2)C[C@H](CC(=O)NCCC2=CCCCC2)C(=O)N1CC3 | 4 | -1 | / | -1 | / | / | /
COc1cc(/C=N/NC(=O)c2ccc(F)cc2)ccc1OC(=O)c1ccco1 | 13 | 0 | -3 | 0 | 1 | 30* | >38
CCCCOC(=O)COc1cc(C)cc2oc(=O)c3c(c12)CCC3 | 0 | 8 | 5 | 0 | -1 | -1 | /
N#C/C(=N\Nc1ccc(S(=O)(=O)N2CCc3ccccc32)cc1)C(N)=S | 8 | -27 | 17 | 0 | 0 | 31* | 32*
Cc1cc(NC(=O)CCS(=O)(=O)c2nc(-c3ccccc3)cc(C(F)(F)F)n2)no1 | 2 | -3 | 0 | 0 | 1 | / | /
O=C(CCl)N1CCCC1c1ccc2c(c1)OCCO2 (configuration not stated) | -6 | -1 | -9 | 0 | 2 | 74* | 33*
CCOC(=O)N1CCN(C(=O)c2cc3c(=O)n4cccc(C)c4nc3s2)CC1 | 9 | 16 | -9 | -7 | -1 | -8 | /
CCN(CC)C(=O)c1ccc2c(c1)C1C(Cl)C(Sc3ccccc3[N+](=O)[O-])CC1C(C(=O)O)N2 (configuration not stated) | 28 | -9 | 6 | 0 | -1 | 36* | 23*
Cc1[nH]nc2c1C(c1ccsc1C)C(C#N)=C(N)O2 (configuration not stated) | 10 | -5 | 2 | i | 4 | 48* | 28*
O=C(CN1CCC(C(=O)c2ccc(F)cc2)CC1)Nc1ccccc1Cl | 2 | -2 | -7 | 0 | 0 | / | /
Cc1ccc2[nH]c3c(=O)n(CC(=O)NCc4ccco4)ncc3c2c1 | 3 | 16 | -33 | 0 | 1 | -1 | /
CC(C)(C)c1ccc(/C=N/Nc2cccc(C(=O)O)c2)cc1 | 2 | -2 | -3 | 0 | 1 | -1 | /
CCOC(=O)C1=C(N)n2c(s/c(=C/c3ccco3)c2=O)=C(C(=O)OC)C1c1ccco1 (configuration not stated) | -6 | -6 | -8 | 4 | 1 | 2 | /
NC(=O)C1CCN(C2=C(Cl)C(=O)c3ccccc3C2=O)CC1 | 0 | -2 | -71 | 0 | 3 | 43* | 0.54*
Cc1ccc(S(=O)(=O)N2C[C@H]3C(=O)C[C@@H]4C(=O)N(c5ccccc5)C(=O)[C@@H]4[C@@H]3C[C@H]2c2cccs2)cc1 | / | 5 | / | / | / | / | /
COc1ccc(-c2cc(C(F)(F)F)nc(S(=O)(=O)CCCC(=O)Nc3cccc(O)c3)n2)cc1OC | 9 | 0 | / | 0 | / | 62* | 19*
O=C(NN=c1c(=O)c2ccccc2c1=O)c1ccccc1 | 15 | -4 | -144 | i | 1 | 91* | 5.2*
CCN(Cc1ccccc1)C(c1ccc(C)cc1)c1nnnn1C(C)(C)CC (configuration not stated) | 10 | 3 | 10 | 0 | 1 | 30* | >38
CCOC(=O)C(=O)Cc1nc2ccccc2s1 | 3 | 12 | 4 | -1 | -3 | -11 | /
SMILES | GDH-TPI counter | FBA Mtb inh | Rv3671c protease | BH1578 lux ind | Mtb UGM inh | RecA intein inh | GFP chromo cs
Cc1cc(OCC(=O)OCC(=O)NC2CCS(=O)(=O)C2)ccc1Cl (configuration not stated) | -9 | 0 | / | i | / | / | /
CC1=C(C(=O)N(C(C)C)C(C)C)CC(CC(=O)NC2CC2)C(=O)N1Cc1ccccc1 (configuration not stated) | / | 1 | / | / | / | / | /
COc1ccc(S(=O)(=O)N2C[C@H]3CON(C)[C@H]3C[C@H]2c2ccc(-c3cc4ccccc4o3)cc2)cc1 | 23 | 2 | / | i | / | / | /
COc1cc(-c2[nH]nc3c2C(c2ccco2)C(C#N)=C(N)O3)cc(OC)c1OC (configuration not stated) | 8 | -2 | -1 | i | -5 | 79* | 9.1*
CC(=O)c1cccc(-c2ccnc3c2CC(C(=O)NCCc2ccccc2)O3)c1 (configuration not stated) | 2 | -3 | / | -1 | / | / | /
CCOC(=O)c1oc2nc(CC(C)C)c3c(c2c1N)CCC3 | 5 | 178* | -4 | 0 | -2 | 31* | >38
CCn1cc(C(=O)NCc2ccccc2)c(=O)c2cc(F)c(N3CCN(C(=O)c4ccco4)CC3)cc21 | -4 | 20 | -17 | -1 | 3 | 0 | /
CCCOC1CCCN(C(=O)c2cc(COc3ccc(-n4cncn4)cc3)on2)C1 (configuration not stated) | -4 | 3 | -4 | -4 | 4 | 3 | /
Cc1ccc(-c2ccc(C3C(C#N)=C(N)Oc4n[nH]c(C)c43)o2)cc1 (configuration not stated) | 18 | -2 | 0 | 0 | -3 | 67* | 36*
O=C(O)c1ccc(NC2=C(n3nnc4ccccc43)C(=O)c3ccccc3C2=O)cc1 | 14 | -1 | -108 | i | 2 | 88* | 5.6*
CCC(NC(=O)OC(C)(C)C)C(=O)Oc1ccc2c3c(c(=O)oc2c1)CCC3 (configuration not stated) | 6 | / | -1 | i | 0 | -13 | /
Cc1ccccc1CS(=O)(=O)c1nnc([C@H](Cc2ccccc2)NC(=O)OC(C)(C)C)o1 | 0 | -2 | 2 | -3 | -1 | 41* | 12*
Cc1cccc(N(Cc2cc(=O)[nH]c3ccccc23)C(=O)CCl)c1 | 4 | 7 | -2 | i | -1 | 41* | 8*
CC1=NN(c2ccc(F)cc2)C(=O)C1C(c1cccc(O)c1)c1c(C)[nH]n(-c2ccc(F)cc2)c1=O (configuration not stated) | 3 | 1 | -112 | 0 | 1 | 97* | 1.8*
Cn1c(CC(=O)NNC(=O)c2ccc(F)cc2F)nc2ccccc21 | 1 | -1 | 13 | 0 | -1 | / | /
O=C(Nc1ccc2c(c1)[nH]c(=O)c1ccccc12)C(F)(F)F | 13 | 6 | / | 0 | / | / | /
O=C1C(Cl)=C(N2CCC(C(=O)O)CC2)C(=O)c2ccccc21 | 11 | 3 | -100 | -6 | -1 | 50* | 13*
COc1ccc(CNC(=O)c2nc(S(=O)(=O)Cc3ccccc3)ncc2Cl)cc1 | -2 | 5 | 1 | i | 1 | 82* | 15*
Cc1ccc(S(=O)(=O)N(C)CC(=O)NNC(=O)CCC(=O)c2ccc(F)cc2)cc1 | 8 | 1 | 4 | i | -1 | / | /
CCCOc1ccc(F)cc1-c1cc(C(=O)NCc2ccco2)[nH]n1 | 0 | 4 | / | 5 | / | / | /
CC1=NN(c2ccc(Cl)c(C(=O)O)c2)C(=O)C1 | -1 | -2 | -210 | 0 | 3 | 95* | 5.6*
